Laboratory results as given in PubChem BioAssay AID2098 (Broad Institute, 2009).
The whole screen tested about 300,000 compounds, of which about 2,300 (0.77%) were called active. Only a selection was taken, and actives are over-represented in it overall. A number with no mark means an inactive call.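 The calls were made as follows: active = more than half of replicate wells show activity change below -50%, luminescence cut by over half; inconclusive = some wells, but at most half, below -50%; inactive = no replicate well below -50%.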

test: blocking HSF1-driven luciferase expression – cell-based, NIH3T3, luminescence, primary screen (AID 2098); settings: NIH3T3-HGL HSE-luciferase, MG132-induced, luminescence 8 h; stronger effect = lower value; screened at 7.5 µM (by protocol);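 also: luciferase reports HSF-1 transcriptional activity via heat shock element; 0% = median of DMSO wells and -100% = zero luminescence signal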

| SMILES | activity change, negative = inhibition |
| --- | --- |
| COc1cc(/C=N/n2c(C)n[nH]c2=S)ccc1OCc1ccccc1 | -2.45% |
| CN1CCN(S(=O)(=O)c2ccc(Nc3ccc(F)cc3)nc2)CC1 | -3.3% |
| O=C(Nc1ccc(F)c(Cl)c1)C1CCN(S(=O)(=O)c2cccnc2)CC1 | -56.8% (active) |
| N#CCCN(C(=O)COC(=O)c1ccc(S(=O)(=O)N2CCCCCC2)cc1)c1ccccc1 | 0.525% |
| Cc1ccc(C(=O)N/N=C/c2cccc3ccccc23)cn1 | 2.62% |
| Cc1ccc(C(=O)NN(CCC#N)C2=NS(=O)(=O)c3ccccc32)cc1 | -53.5% (active) |
| COc1cccc(CNc2nc(C(F)(F)F)nc3ccccc23)c1 | 0.989% |
| COC(=O)c1nc(NC(=O)c2ccc(Cl)cc2)n[nH]1 | -3.56% |
| Cc1csc(SCC(=O)Nc2sccc2C#N)n1 | 9.14% |
| O=C(Nc1nnc(S(=O)(=O)N2CCCCCC2)s1)c1cccc(Br)c1 | -56% (active) |
| Cc1ccc(OCCNC(=O)CN2C(=O)NC3(CCCC3)C2=O)cc1 | -2.16% |
| Cc1ccc(S(=O)(=O)N(C)c2ccc(OCC(=O)OCc3ccc(C#N)cc3)cc2)cc1 | -4.36% |
| Cc1nc2ccc(C(=O)N(C)CC3CCCN(CCc4ccc(Cl)cc4)C3)cc2[nH]1 (centres undefined) | -3.74% |
| c1ccc(C[C@H]2CNCCN2CCC23CC4CC(CC(C4)C2)C3)cc1 | 0.124% |
| COc1ccc(CCNCC(O)Cn2ccc3ccccc32)cc1OC (centres undefined) | -87.6% (active) |
| CCOc1ccc(C2=CC(c3ccccc3)n3ncnc3N2)cc1 (centres undefined) | -4.36% |
| CCOc1ccc(NS(=O)(=O)c2ccc(C(=O)NCC(c3ccccc3OC)N3CCCC3)cc2)cc1 (centres undefined) | -3.53% |
| O=C(O)CCn1c(Cc2ccccc2)nc2ccccc21 | 0.662% |
| Cc1ccc(S(=O)(=O)NCCC(=O)OCC(=O)N(C)c2ccccc2)cc1 | 7.6% |
| Cc1cccc(C(=O)Nc2nnc(S(=O)(=O)N3CCCCCC3)s2)c1 | -1.91% |
| CN(CC(=O)Nc1ccccc1Cl)C(=O)COc1cccc2c1OC(C)(C)C2 | 4.06% |
| COc1ccc(-c2cn(-c3ccc(OC)cc3)c(=S)[nH]2)cc1 | 9.62% |
| Cc1ccc(Cl)c(OCC(=O)N(C)CC(=O)Nc2ccc(N3CCOCC3)cc2)c1 | 4.7% |

| SMILES | activity change, negative = inhibition |
| --- | --- |
| Cc1ccc(/C=N/NC(=S)Nc2cccc(S(=O)(=O)N(C)C)c2)o1 | -4.55% |
| O=C(NCc1cccs1)C1CCN(S(=O)(=O)c2ccc(Cl)cc2)CC1 | 4.22% |
| COc1ccc(S(=O)(=O)NC(C)C(=O)Nc2cccc([N+](=O)[O-])c2)cc1 (centres undefined) | -3.53% |
| CCn1cc(CN2CCC(C(=O)Nc3cccc(-c4cccc(Cl)c4)c3)CC2)c(C)n1 | -68.5% (active) |
| Cc1ccn2c(=O)c(NC(=O)c3cccc4ccccc34)c(C)nc2c1 | -1.23% |
| O=[N+]([O-])c1cccc(S(=O)(=O)NCc2ccccn2)c1 | -1.49% |
| Cc1nc2cc3c(cc2s1)OCO3 | 3.71% |
| C=C1CCN([C@@H](Cc2ccccc2)C(=O)N2CCOCC2)S(=O)(=O)c2ccccc21 | -0.215% |
| COc1cc(C(=O)N(C)Cc2cccc(OC)c2OC)ccc1OCC(=O)Nc1cccc(C(F)(F)F)c1 | -3.36% |
| CCOc1ccc(S(=O)(=O)Nc2cccc(C(=O)NCC3(N4CCCCC4)CCCCC3)c2)cc1 | -3.29% |
| O=c1c2ccccc2nc2n1C1(CCCCC1)Cc1ccccc1-2 | 15.3% |
| CCOC(=O)c1c(C)[nH]c2c1-c1ccccc1C(=O)C2=O | -91.5% (active) |
| CCCCN1C(N)=NC[C@@H]1CC1CCCCC1 | -7.88% |
| Cc1cc(C)c2oc(C(=O)Nc3ccc(S(=O)(=O)Nc4nccc(C)n4)cc3)cc(=O)c2c1 | -70.7% (active) |
| Cc1cccc(CS(=O)(=O)c2ncc(Cl)c(C(=O)Nc3ccc(F)cc3)n2)c1 | 13.2% |
| COc1ccc(C(=O)NC(=S)N2CCNC(=O)C2CC(=O)OC(C)C)cc1 (centres undefined) | -54.5% (active) |
| Cc1ccc(C)c(OCCC(=O)OCC(=O)c2ccc3c(c2)NC(=O)CO3)c1 | 1.77% |
| COc1cccc(/C=C/C(=O)OCC(=O)N2CCCc3ccccc32)c1 | 0.601% |
| COC(=O)c1ccc(COC(=O)C2CCN(S(=O)(=O)c3c(Cl)cccc3Cl)CC2)o1 | 5.96% |
| COC(=O)c1c(-c2ccsc2)oc2ccc(-c3cc(OC)c(OC)c(OC)c3)cc12 | 0.511% |
| COc1ccc(C(=O)c2c3ccc([N+](=O)[O-])cc3[n+]([O-])n2CCCN)cc1 | 13.3% |
| CC(CN1CCC(n2nccc2NC(=O)C2CCCC2)CC1)c1ccccc1 (centres undefined) | -6.86% |
| CCCN(CCc1ccccc1)C1CCc2c(O)cccc2C1 (centres undefined) | 7.71% |

| SMILES | activity change, negative = inhibition |
| --- | --- |
| O=C(Nc1ccccc1Cl)/C(Cl)=C(\Cl)S(=O)c1ccccc1 (centres undefined) | -63.2% (active) |
| COc1ccc(C(=O)Nc2cccc(NC(=O)c3ccc(OC)cc3OC)n2)c(OC)c1 | -27.9% |
| O=C1/C(=C\c2ccc(O)cc2)CCC1CNc1ccc(Cl)cc1 (centres undefined) | -5.88% |
| COc1ccc(C(=O)N/N=C2\CCS(=O)(=O)c3ccc(F)cc32)cc1OC | 9.4% |
| CCOc1ccc2nc(NC(=O)c3cc([N+](=O)[O-])ccc3N3CCOCC3)sc2c1 | -61.5% (active) |
| Cc1cc(C(=O)CCC(=O)NNC(=O)c2ccccc2O)c(C)s1 | 1.38% |
| CC(=O)N[C@H]1[C@H]([C@H](O)[C@H](O)CO)OC(C(=O)O)=C[C@@H]1O | -3.57% |
| O=C(c1ccccc1)c1ccc(OCC(O)CN2CCCC2)cc1 (centres undefined) | -61.3% (active) |
| O=C(CN(c1cc(C(F)(F)F)ccc1Cl)S(=O)(=O)c1ccccc1)NCc1cccnc1 | 6.77% |
| COc1ccc(Cl)cc1C=CC=NNC(=O)c1ccncc1 | 5.04% |
| Cc1cccc(C(=O)NCc2nnc(SC(C)C(=O)Nc3nnc(C)s3)n2C)c1 (centres undefined) | -1.96% |
| O=C(COc1ccccc1)Nc1ccc(C(=O)N2CCCC2)cc1 | -3.01% |
| Brc1ccc(C2=CC(c3ccco3)n3ncnc3N2)cc1 (centres undefined) | -56.9% (active) |
| COc1ccc(S(=O)(=O)N2CCCCCC2)cc1C(=O)N(C)Cc1cccc(OC)c1OC | -1.36% |
| C=C(C)C(=O)O[C@H]1C/C(C)=C\C(=O)/C=C(\C)[C@H](O)[C@@H]2OC(=O)C(=C)[C@@H]21 | -73.5% (active) |
| O=C(NCc1ccccc1)c1ccc(CNc2c(N3CCCC3)c(=O)c2=O)cc1 | -3.59% |
| CCC1(c2ccccc2)NC(=O)N(CC(=O)c2ccc3c(c2)OCO3)C1=O (centres undefined) | 1.78% |
| CCOc1ccccc1NS(=O)(=O)c1c[nH]c(C(=O)OC)c1 | -51.6% (active) |
| O=C(COC(=O)c1ccccn1)NNC(=O)c1ccc([N+](=O)[O-])cc1 | -1.26% |
| O=C(CSc1ncccn1)NC(=O)NCc1ccccc1 | 2.98% |
| COc1ccccc1CNS(=O)(=O)c1cc2c3c(c1)CCC(=O)N3CCC2 | -0.185% |
| O=C(NCC(=O)N1CCCC(C(F)(F)F)C1)c1ccccc1F (centres undefined) | -2.16% |
| Cc1ccc(C2(C)NC(=O)N(CC(=O)Nc3ccccc3C(=O)N3CCCCC3)C2=O)cc1 (centres undefined) | 10.1% |

| SMILES | activity change, negative = inhibition |
| --- | --- |
| NS(=O)(=O)c1ccc(CCNc2nc(C(F)(F)F)nc3ccccc23)cc1 | -2.88% |
| O=C(NCCc1ccco1)C(=O)NCCC1CCCCN1S(=O)(=O)c1ccccc1 (centres undefined) | 1.49% |
| CCN(Cc1cc2cc(C)ccc2[nH]c1=O)S(=O)(=O)c1ccccc1 | -3.14% |
| Cc1ccsc1C(=O)OCC(=O)c1cc(C)n(CC2CCCO2)c1C (centres undefined) | -88.5% (active) |
| Cc1ccc(CSCC(=O)N(C)CC(=O)Nc2cccc(F)c2)cc1 | -0.103% |
| COC(=O)Cc1[nH]n(-c2nc3ccccc3s2)c(=O)c1C(C)=Nc1ccc(OC)cc1 | -58.9% (active) |
| CCSc1ncc(Cl)c(C(=O)Nc2cc(C)ccc2C)n1 | 3.48% |
| COc1cccc(CNC(=O)CCCC(=O)Nc2cccc([N+](=O)[O-])c2)c1 | -0.854% |
| Cn1c(=N)n(CC(O)c2cccs2)c2ccccc21 (centres undefined) | -12.7% |
| O=C(CS(=O)(=O)Cc1ccccc1)NCC1CCCO1 (centres undefined) | -53.1% (active) |
| Cn1c(-c2sc3cc(C(F)(F)F)cnc3c2-c2ccccc2)n[nH]c1=S | -4.57% |
| O=[N+]([O-])c1cccc(C=NN=Cc2ccccc2O)c1 | -25.2% |
| Cc1ccc(-c2csc(NC(=O)C3=COCCO3)n2)cc1C | 14.3% |
| CCC(=O)N1c2ccccc2NC2=C(C(=O)CCC2)C1c1ccco1 (centres undefined) | -0.999% |
| O=C1CCCCC1Sc1ccc(Cl)cc1[N+](=O)[O-] (centres undefined) | 3.95% |
| O=C(CN1CCOCC1)Nc1cccc([N+](=O)[O-])c1 | 6.69% |
| Cc1cc(F)ccc1S(=O)(=O)N1CCCOC1CNC(=O)C(=O)NCCC1=CCCCC1 (centres undefined) | -4.13% |
| O=C(Nc1ccccc1)Nc1ccc(C(F)(F)F)cn1 | -1.47% |
| CCN(CCCNC(=O)CCn1c(=O)[nH]c2ccsc2c1=O)c1ccccc1 | -61.9% (active) |
| Cc1cccc(C(=O)Nc2ccccc2N2CCN(c3ccc(F)cc3)CC2)c1 | -1.05% |
